# In paper PMC9911399, “Two distinct binding modes provide the RNA-binding protein RbFox with extraordinary sequence specificity”:
# Numbering of substitutions follows the chain as printed; changes in the protein carry UniProt numbers. In all, about 16,000 sequences were measured (“ka relative to ugcaugu”: median about 0.096, highest 2% from about 0.35 on). The full list was thinned out, with the highest values kept by preference.
# T1: RBFOX1 RRM RbFoxmut (Fox-RRM*) (Homo sapiens, UniProt Q9NWB1 109-208, R118D;E147R;N151S;E152T)
# T1 sequence: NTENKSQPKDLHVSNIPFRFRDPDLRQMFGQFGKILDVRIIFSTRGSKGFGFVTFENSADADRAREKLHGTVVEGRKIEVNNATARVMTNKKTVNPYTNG
# B1: UUUUCUG (DNA:RNA)
# RNA: GGGAGACCGGAAUUCAGAUUGUCCUUUUCUGUUAAAUCCCGUCGUAGCCACCA
# DNA 1: CAATCTGAATTCCGGTCTCCC
# DNA 2: TGGTGGCTACGACGGGATT
# B2: UCCUCCG (DNA:RNA)
# RNA: B1 RNA with U26C, U27C, U30C
# DNA 1: CAATCTGAATTCCGGTCTCCC
# DNA 2: TGGTGGCTACGACGGGATT
# B3: GCCCAGU (DNA:RNA)
# RNA: GGGAGACCGGAAUUCAGAUUGUCCGCCCAGUUUAAAUCCCGUCGUAGCCACCA
# DNA 1: CAATCTGAATTCCGGTCTCCC
# DNA 2: TGGTGGCTACGACGGGATT
# B4: GGGGGGG (DNA:RNA)
# RNA: B3 RNA with C26G, C27G, C28G, A29G, U31G
# DNA 1: CAATCTGAATTCCGGTCTCCC
# DNA 2: TGGTGGCTACGACGGGATT
# B5: CACCGGG (DNA:RNA)
# RNA: B3 RNA with G25C, C26A, A29G, U31G
# DNA 1: CAATCTGAATTCCGGTCTCCC
# DNA 2: TGGTGGCTACGACGGGATT
# B6: GGGGUCG (DNA:RNA)
# RNA: B3 RNA with C26G, C27G, C28G, A29U, G30C, U31G
# DNA 1: CAATCTGAATTCCGGTCTCCC
# DNA 2: TGGTGGCTACGACGGGATT
# B7: GGGGUUG (DNA:RNA)
# RNA: B1 RNA with U25G, U26G, U27G, U28G, C29U
# DNA 1: CAATCTGAATTCCGGTCTCCC
# DNA 2: TGGTGGCTACGACGGGATT
# B8: CGGGUCG (DNA:RNA)
# RNA: B1 RNA with U25C, U26G, U27G, U28G, C29U, U30C
# DNA 1: CAATCTGAATTCCGGTCTCCC
# DNA 2: TGGTGGCTACGACGGGATT
# B9: CGGGUUG (DNA:RNA)
# RNA: B1 RNA with U25C, U26G, U27G, U28G, C29U
# DNA 1: CAATCTGAATTCCGGTCTCCC
# DNA 2: TGGTGGCTACGACGGGATT
# B10: GGGUUAA (DNA:RNA)
# RNA: B3 RNA with C26G, C27G, C28U, A29U, G30A, U31A
# DNA 1: CAATCTGAATTCCGGTCTCCC
# DNA 2: TGGTGGCTACGACGGGATT
# B11: CGGUUGA (DNA:RNA)
# RNA: B3 RNA with G25C, C26G, C27G, C28U, A29U, U31A
# DNA 1: CAATCTGAATTCCGGTCTCCC
# DNA 2: TGGTGGCTACGACGGGATT
# B12: GUCGGGG (DNA:RNA)
# RNA: B3 RNA with C26U, C28G, A29G, U31G
# DNA 1: CAATCTGAATTCCGGTCTCCC
# DNA 2: TGGTGGCTACGACGGGATT
# B13: CGGGGGG (DNA:RNA)
# RNA: B3 RNA with G25C, C26G, C27G, C28G, A29G, U31G
# DNA 1: CAATCTGAATTCCGGTCTCCC
# DNA 2: TGGTGGCTACGACGGGATT
# B14: GGGUCCG (DNA:RNA)
# RNA: B1 RNA with U25G, U26G, U27G, U30C
# DNA 1: CAATCTGAATTCCGGTCTCCC
# DNA 2: TGGTGGCTACGACGGGATT
# B15: GGGUUGA (DNA:RNA)
# RNA: B3 RNA with C26G, C27G, C28U, A29U, U31A
# DNA 1: CAATCTGAATTCCGGTCTCCC
# DNA 2: TGGTGGCTACGACGGGATT
# B16: UAAGAGC (DNA:RNA)
# RNA: B3 RNA with G25U, C26A, C27A, C28G, U31C
# DNA 1: CAATCTGAATTCCGGTCTCCC
# DNA 2: TGGTGGCTACGACGGGATT
# B17: GACCGCG (DNA:RNA)
# RNA: B3 RNA with C26A, A29G, G30C, U31G
# DNA 1: CAATCTGAATTCCGGTCTCCC
# DNA 2: TGGTGGCTACGACGGGATT
# B18: GCACUUC (DNA:RNA)
# RNA: B3 RNA with C27A, A29U, G30U, U31C
# DNA 1: CAATCTGAATTCCGGTCTCCC
# DNA 2: TGGTGGCTACGACGGGATT
# B19: UGACGAC (DNA:RNA)
# RNA: B3 RNA with G25U, C26G, C27A, A29G, G30A, U31C
# DNA 1: CAATCTGAATTCCGGTCTCCC
# DNA 2: TGGTGGCTACGACGGGATT
# B20: GCCAGGU (DNA:RNA)
# RNA: B3 RNA with C28A, A29G
# DNA 1: CAATCTGAATTCCGGTCTCCC
# DNA 2: TGGTGGCTACGACGGGATT
# Biological target: T1, RBFOX1 RRM RbFoxmut (Fox-RRM*)
# Test: EMSA; HiTS-Eq, 1 nM pool, 10 min; buffer printed only for the single-RNA assays: 10 mM Tris pH 7.5, 150 mM NaCl, 3.4 mM EDTA, 0.001% NP-40, 30 C
# Details: tags: His6 N-terminal (pET28a); label: 5' 32P
# Procedure, shortened: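 A pool of RNA with 7 randomized nucleotides, 5′-radiolabelled and with DNA-annealed flanks, was equilibrated at 1 nM for 10 min in 50 µL with purified RbFox RRM, wild type or mutant, across increasing protein concentrations. Free RNA was separated by 8% native PAGE, excised, reverse-transcribed, barcoded by PCR and sequenced. Relative association constants were obtained from read-count changes of each RNA species versus the control reaction and normalised to the cognate motif.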
row,Binder,binding signal
1,B1,0.0689 KA relative to UGCAUGU
2,B2,0.0609 KA relative to UGCAUGU
3,B3,0.102 KA relative to UGCAUGU
4,B4,0.0675 KA relative to UGCAUGU
5,B5,0.0671 KA relative to UGCAUGU
6,B6,0.357 KA relative to UGCAUGU
7,B7,0.609 KA relative to UGCAUGU
8,B8,0.259 KA relative to UGCAUGU
9,B9,0.66 KA relative to UGCAUGU
10,B10,0.0954 KA relative to UGCAUGU
11,B11,0.139 KA relative to UGCAUGU
12,B12,0.101 KA relative to UGCAUGU
13,B13,0.0805 KA relative to UGCAUGU
14,B14,0.238 KA relative to UGCAUGU
15,B15,0.356 KA relative to UGCAUGU
16,B16,0.0654 KA relative to UGCAUGU
17,B17,0.101 KA relative to UGCAUGU
18,B18,0.0473 KA relative to UGCAUGU
19,B19,0.069 KA relative to UGCAUGU
20,B20,0.0955 KA relative to UGCAUGU
